Screening results as filed in PubChem BioAssay.
KB-3-1 cytotox – kills parental KB-3-1 adenocarcinoma cells | KB-3-1 viability, CellTiter-Glo ATP luminescence, 72 h | Potency, µM (titrated, usually from 46.1 µM), actives largely listed as cytotoxic | actives 1.4% (n = 400,000); note: nearly all actives have a fitted effect of over 60% in size
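Here the drug-naive KB-3-1 line serves as comparator for MDR sub-line selectivity; cells received compound titrations, 72 h at 37 °C, then CellTiter-Glo readout.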
ELG1 DNA repair – blocks ELG1-dependent DNA repair in HEK293T cells. HEK293T ELG1-luciferase reporter, luminescence, 16 h; DNA damage induced by 5-fluorouridine. actives 2.3% (n = 330,000). AID 504467. Potency, µM (top dose mostly 46.1 µM), actives largely listed as inhibitors; note: nearly all actives have a fitted effect of over 55% in size
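Overnight (16 hr) co-exposure of 2,000 cells/well to 5-fluorouridine and compound at 37 °C preceded detection. Luciferase was quantified via ONE-Glo luminescence; loss of signal denotes inhibition.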
MCF10A rereplic – DNA re-replication induction in MCF 10a cells; MCF 10A DNA re-replication, Hoechst nuclear intensity, 48 h; Potency, µM (series often up to 46.1 µM), most hits filed as activators; actives 2.9% (n = 350,000); AID 624296; note: nearly all actives have a fitted effect of over 50% in size
SW480 rerep – inducers of DNA re-replication in SW480 colon cancer cells | SW480 DNA re-replication, Hoechst DNA content imaging, 48 h | Potency, µM (highest dose often 46.1 µM), actives largely listed as activators | actives 1.8% (n = 340,000) | AID 624297; note: nearly all actives have a fitted effect of over 55% in size
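Hoechst fluorescence of nuclei (405 nm excitation, 500-530 nm emission) measured by plate-scanning imager after 48 hr compound exposure at 37 C; re-replication scored as increased number of nuclei with elevated intensity.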
KB-V1 MDR tox – kills drug-selected multidrug resistant KB-V1 cells; KB-V1 MDR cells viability, CellTiter-Glo, 72 h; Potency, µM (series often up to 46.1 µM), most hits filed as cytotoxic; actives 3.4% (n = 400,000); AID 1347076; note: nearly all actives have a fitted effect of over 60% in size
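Cytotoxicity via CellTiter-Glo luminescence after 72 h compound exposure at 37 degrees C. Cells: drug-selected KB-V1 line, DMEM phenol-red free plus 10% FBS. Compounds tested at multiple concentrations; normalized data fitted to concentration-effect curves.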
A number is an active result; i = inactive; ? = inconclusive; nt = not tested or not shown; [ ] = remark or other dose. A selection: hits, their analogues and other compounds. The true share with any hit is near 8.1%. Calls come from the whole dose curve; as a rule, active = well fitted curve in the direction sought with a large enough effect; inconclusive = small, poorly fitted or top-dose-only effect, or another doubt; inactive = no such curve, though single readings can be large; an effect the other way counts as inactive or inconclusive.

SMILES | KB-3-1 cytotox | ELG1 DNA repair | MCF10A rereplic | SW480 rerep | KB-V1 MDR tox
Nc1sc(Cc2ccccc2)cc1C(=O)c1c(-c2ccccc2)[nH]c2ccccc12 | 5.8µM | nt | nt | nt | 13µM
Cc1cccc(OCCCOc2cccc3cccnc23)c1C | ? | i | 23µM | ? | i
COc1ccc(N(C)S(=O)(=O)c2cccc(C(=O)NCC(c3cccs3)N(C)C)c2)cc1 (stereo not drawn) | i | i | i | i | i
O=C(COC(=O)C1CCN(c2ccc(C(F)(F)F)cn2)CC1)NCc1ccccc1 | i | i | i | i | i
Cc1ccc(S(=O)(=O)Nc2ccc3c(c2)OCCO3)cc1 | ? | i | i | i | 23.1µM
N#CCCCSc1ncccc1-c1nc2ccccc2[nH]1 | i | ? | i | i | 13µM
Cc1ccc2nc(NCc3ccccc3Cl)c3nnnn3c2c1 | i | nt | nt | nt | i
CC(C)c1ccc(S(=O)(=O)c2cc3cc(Br)ccc3oc2=O)cc1 | ? | i | 8.2µM | i | ?
CC(C)c1nnc(NC(=O)CCC(=O)NCC2CCCO2)s1 (stereo not drawn) | i | i | i | i | i
O=c1[nH]c(CN2CCN(c3ccccc3O)CC2)nc2scc(-c3ccccc3Cl)c12 | ? | 21µM | i | i | i
O=C(C1=C[C@@H](c2ccc3c(c2)OCO3)C[C@@H](OCCCCO)O1)N1CCN(Cc2ccc3c(c2)OCO3)CC1 | i | i | ? | i[9.22 µM] | i
CCO[C@H]1OC(C(=O)NCc2nc3ccccc3[nH]2)=C[C@@H](C2CC2)[C@@H]1CCCO | i | i | 3.7µM | 3.3µM | i
COc1cc(OC)cc(C(=O)NC(C(=O)OCn2nnc3ccccc3c2=O)C(C)C)c1 (stereo not drawn) | i | i | i | i | i
Cc1nnc(SCC(=O)NC2CCS(=O)(=O)C2)n1-c1ccccc1 (stereo not drawn) | i | i | i | i | i
N#Cc1ccc(-c2nc3ccccc3nc2-c2ccccc2)cc1C#N | i | 16µM | i | i | ?
Cc1[nH]n(-c2ccccc2)c(=O)c1CCOC(=O)c1cccc(C(F)(F)F)c1 | i | i | i | i | i
C/C(=N/NC(=O)Cc1cccc2ccccc12)c1cccs1 | i | i | i | i | ?
CCCN(CC(=O)Nc1ccc(F)c(F)c1F)C(=O)Cn1c(=O)cnc2ccccc21 | i | i | i | i | i
CC1=NN(c2nc(N)nc(/C(C#N)=C/c3ccc([N+](=O)[O-])o3)n2)C(C)(C)C1 | ? | nt | 3.3µM | 8.2µM | ?
CC(C)(C)OC(=O)NCC(=O)Oc1cc2oc(=O)cc(-c3ccccc3)c2cc1Cl | i | ? | 23µM | 21µM | i
O=C(Cn1nc(C(F)(F)F)c2c1CCC2)Nc1ccccc1C(F)(F)F | i | i | i | i | i
O=CN1CCN(C(=O)c2cc3cc(Cl)ccc3[nH]2)CC1 | i | i | ? | 5.17µM | i
Cc1ccc(NC(=O)C2C3CC4OC(=O)C2C4C3)cc1Cl (stereo not drawn) | i | i | 3.66µM | i | i
COc1ccc(NC(=O)C(=O)NCCC2CCCCN2S(=O)(=O)c2cccs2)cc1 (stereo not drawn) | 2.6µM | i | 2.1µM | 4.5µM | 1.8µM
CCCc1cc2c(c(NC(C)=O)n1)c(=O)oc1ccccc12 | i | i | i | i | 13µM
SMILES | KB-3-1 cytotox | ELG1 DNA repair | MCF10A rereplic | SW480 rerep | KB-V1 MDR tox
CCOC(=O)C1(S(=O)(=O)c2ccccc2)CCN(Cc2ccc(Cl)cc2)CC1 | ? | ? | i | i | 10µM
CCn1c(SCC(=O)Nc2cccc(OC)c2)nnc1-c1ccc(Cl)cc1 | ? | ? | i | i | 11.6µM
COc1cc(OC)cc(C(=O)N[C@H](C(=O)OCC(=O)Nc2ccc(C)cc2C)C(C)C)c1 | ? | ? | i | i | i
CCOC(=O)c1ccc(NC(=O)c2nc[nH]c2C(=O)NCCCCNC(=O)c2[nH]cnc2C(=O)Nc2ccc(C(=O)OCC)cc2)cc1 | i | ? | i | i | i
COc1ccc(NC(=O)CO/N=C2/CCCc3nonc32)c(OC)c1 | i | i | i | i | ?
COc1ccc(NC(=O)N2CCN(c3cc(-c4noc(C)n4)ccc3C)CC2)c(OC)c1 | i | nt | nt | nt | i
O=C(CSc1n[nH]c(=O)n1Cc1ccccc1)Nc1ccc(F)c(F)c1F | ? | i | i | i | 16µM
COc1ccc(C(=O)CCN2CCCC(C)C2)cc1 (stereo not drawn) | i | i | ? | ? | i
COc1ccc(/C=C/c2nccc3c2[nH]c2ccccc23)cc1 | i | nt | nt | nt | i
C=C(C)COc1ccc(-c2nc(N)ncc2-c2ccc(Cl)cc2)c(O)c1 | ? | i | ? | i | 23µM
CCC(=O)OCCn1c(=O)c2ccccc2c2ccccc2c1=O | i | i | i | i | ?
COCCn1c(SCc2cnc(-c3ccccc3)s2)nnc1-c1ccncc1 | i | ? | i[9.22 µM] | i | i
COC(=O)C(NC(C)=O)(Nc1ccccn1)C(F)(F)F (stereo not drawn) | i | i | i | i | i
CCN1CCN(c2cc(C)c3cc(NC(=S)NCc4cccs4)ccc3n2)CC1 | i | i | 7.31µM | ? | i
COc1ccc(CCn2c(=N)c(C(=O)NCC3CCCO3)cc3c(=O)n4ccccc4nc32)cc1 (stereo not drawn) | i | ? | i | i | ?
COc1ccc(C(C#N)=C2C=CC(=NO)C=C2)cc1 | ? | i | 23.1µM | ? | ?
O=Cc1ccccc1OCCCOc1cccc2cccnc12 | i | i | 18µM | i | i
COC(=O)c1cc(OC)c(OC)cc1NC(=O)c1ccc(C)o1 | i | 23µM | i | i | ?
O=C(Cn1c(=O)oc2ccccc21)Nc1ccc2c(c1)OCCO2 | i | i | i | i | i
O=C(NCc1ccccn1)c1cc(-c2ccc(-c3ccccc3)cc2)nc2ccccc12 | i | ? | ? | i | i
COc1ccc(C2=Nn3c(nnc3-c3ccccc3)SC2)cc1OC | i | i | ? | i | ?
CC(=O)c1sc(NC(=O)CCS(=O)(=O)c2ccccc2)nc1C | ? | i | 2.91µM | 4.61µM | i
O=C(COC(=O)C1Cc2ccccc2CN1C(=O)c1ccccc1Cl)Nc1ccc(N2CCOCC2)cc1 (stereo not drawn) | i | ? | i | i | 15µM
Cc1cc(/C=C2\SC(=S)N(C)C2=O)c(C)n1-c1ccccc1O | ? | nt | 13µM | 12µM | ?
COc1ccc(N(Cc2cc3ccccc3[nH]c2=O)S(C)(=O)=O)cc1 | i | i | i | i | 16µM
SMILES | KB-3-1 cytotox | ELG1 DNA repair | MCF10A rereplic | SW480 rerep | KB-V1 MDR tox
O=C1/C(=C\c2ccc(Cl)cc2)CCC1CNc1ccc(Cl)cc1 (stereo not drawn) | i | nt | 5.8µM | ? | i
Cc1cc2cc(C(c3nnnn3C3CCCC3)N(Cc3cccnc3)Cc3ccco3)c(=O)[nH]c2cc1C (stereo not drawn) | i | 18.4µM | ? | ? | i
CC(C)c1nnc(NC(=O)CCS(=O)(=O)c2nc(-c3cccs3)cc(C(F)(F)F)n2)s1 | i | ? | 3.66µM | ? | i
C=Cc1ncc(OC)c2c1[nH]c1ccccc12 | 5.8µM | i | ? | ? | i
CC(C)(C)OC(=O)NCCCCCNC(=O)c1[nH]cnc1C(=O)Nc1ccc(Cl)cc1 | ? | 21µM | i | i | i
Cc1ccc(S(=O)(=O)N2CC(O)C[C@H]2C(=O)OCC(=O)N2CCN(c3ccc(F)cc3)CC2)cc1C (stereo partly drawn) | ? | nt | i | i | i
